Among all 76,000 compounds or so, about 1,900 (2.5%) were called active. Inconclusive results (about 5%) are left out. Calls come from the whole dose curve; as a rule, active = well fitted inhibition curve with a large enough effect; inconclusive = small, poorly fitted or top-dose-only effect; inactive = flat fitted curve, though single readings scatter. What follows is part of a selection rich in actives, with near analogues and random picks from the rest. A call without a number means that no potency is given here.

Chain of Luciferin 4-monooxygenase (Photinus pyralis) (P08659 whole entry, looked up): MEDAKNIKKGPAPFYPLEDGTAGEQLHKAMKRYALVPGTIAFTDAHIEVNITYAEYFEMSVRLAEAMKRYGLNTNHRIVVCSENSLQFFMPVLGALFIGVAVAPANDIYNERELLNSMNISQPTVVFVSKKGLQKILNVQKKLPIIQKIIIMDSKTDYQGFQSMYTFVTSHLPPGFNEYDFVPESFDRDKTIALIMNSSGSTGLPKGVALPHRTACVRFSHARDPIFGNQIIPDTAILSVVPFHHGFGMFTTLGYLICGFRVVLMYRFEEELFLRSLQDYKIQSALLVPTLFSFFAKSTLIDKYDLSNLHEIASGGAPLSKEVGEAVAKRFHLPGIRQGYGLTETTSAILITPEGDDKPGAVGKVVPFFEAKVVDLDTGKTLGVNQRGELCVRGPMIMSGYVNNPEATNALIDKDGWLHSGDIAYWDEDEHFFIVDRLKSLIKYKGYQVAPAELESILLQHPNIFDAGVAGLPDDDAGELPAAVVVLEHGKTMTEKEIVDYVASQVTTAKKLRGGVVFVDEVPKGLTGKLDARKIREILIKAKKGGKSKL

The assay addresses Luciferin 4-monooxygenase (Photinus pyralis) (UniProt P08659). In words: Firefly luciferase inhibition profiling of diverse chemical library using quantitative high-throughput screening. Note: nearly all actives have a fitted effect of over 65% in size. Particulars: purified P. pyralis luciferase, luminescence, biochemical; series mostly up to 172 µM. The text has this: Firefly (Photinus pyralis) luciferase is one of the most commonly used transcriptional reporters for a number of reasons. It is considered one of the more dynamically responsive reporters - that is, responsive to changes in reporter transcription - as it requires no post-translational modifications and is enzymatically active directly after protein synthesis (Wood, 1998). Additionally, the half-life of the luciferase protein is short relative to other reporter-gene products (Wood, 1995). Whereas reporters with long half-lives potentially allow for increased signal due to accumulation of reporter-gene product, once accumulated in the cell, dynamic changes in reporter-gene expression may be difficult to detect(Fan and Wood, 2007; Almond et al., 2004). It has been shown that wild-type P. pyralis luciferase has a half-life of approximately four hours in mammalian cells (Thompson et al., 1991). Firefly luciferase reporter-gene assays are also generally considered one of the most sensitive assay types (Wood, 1995; Wood, 1998). Although light produced in a bioluminescence reaction is of lower intensity than that produced during fluorescence emission, this is offset by little to no background light inherent to luminescent assays. Thus the luciferase reporter can be expressed at much lower levels than fluorescent proteins while still providing robust signal. However, it was initially observed, in 1991, by Thompson et al., that compounds that resemble the substrates of firefly luciferase (FLuc) can act as competitive inhibitors of the enzyme, and that these compounds, upon interaction with luciferase in the cell, can actually stabilize the protein and increase its half-life. Accumulated intracellular FLuc protein can be measured as an increase in luminescence signal, upon addition of detection reagents (which contain high concentrations of FLuc substrates) commonly used in high-throughput screening. In cell-based reporter gene assays that use FLuc as the reporter gene to quantitate the potential influence of a given compound against the target biology, this apparent increase in luminescence can mistakenly be interpreted as identification of a compound that is active against the target of interest. FLuc inhibitory compounds that stabilize the FLuc protein will give an identical read-out, making it difficult to distinguish compounds that are active against the target from those active against FLuc. In summary, the results generated here constitutes a valuable resource for the scientific community and provides insight on identifying compounds with inhibitory activity for the commonly-used reporter, firefly luciferase. References: -Almond, B., Zdanovsky, A., Zdanovskaia, M., Ma, D., Stecha, P., Paguio, A., Garvin, D., and Wood, K. (2004). Introducing the Rapid Response Reporter Vectors. Promega Notes 87, 18-22. -Fan, F., and Wood, K.V. (2007). Bioluminescent assays for high-throughput screening. Assay Drug Dev Technol 5, 127-136. -Thompson, J.F., Hayes, L.S., and Lloyd, D.B. (1991). Modulation of firefly luciferase stability and impact on studies of gene regulation. Gene 103, 171-177. -Wood, K.V. (1998). The chemistry of bioluminescent reporter assays. Promega Notes 65, 14-20. -Wood, K.V. (1995). Marker proteins for gene expression. Curr Opin Biotechnol 6, 50-58.
Reagents: 50mM Tris acetate, pH 7.5; 10mM Mg acetate; 10uM D-luciferin (Sigma #L9504); 10uM ATP; 0.01% Tween-20; 0.05% BSA; 10nM P. pyralis luciferase (Sigma #L9506) Control compounds used were two known firefly luciferase inhibitors (compounds (2) and (5) in Auld et al., 2010), and DMSO. Assay Summary: Three microliters containing firefly luciferase substrates in buffer (final concentrations: 50mM Tris acetate, pH 7.5, 10mM Mg acetate, 0.01% Tween-20, 0.05% BSA, 10uM D-luciferin, and 10uM ATP) are dispensed into each well of a Greiner white, solid-bottom 1536-well format plate using a flying reagent dispenser (FRD). […]
Consider `Cc1ccc(C(=O)N2[C@H]3CC[C@@H]2c2cnc(-c4ccccc4)nc2C3)c(C)c1`, for which the Potency was 20 µM (active).

`Cc1cccc(C(=O)N2[C@H]3CC[C@@H]2c2cnc(-c4ccccc4)nc2C3)c1`: the Potency entry is “inactive”.

For `COc1cc2c(cc1OCc1ccncc1)NC(=O)C21CCN(c2ncc(F)cn2)CC1`, the Potency entry is “inactive”.

Take `COc1ccc(C(=O)N2[C@H]3CC[C@@H]2c2cnc(-c4ccccc4)nc2C3)c(OC)c1`: the Potency entry is “inactive”.

With `C=CCN(C)C[C@H]1CN2CC[C@H]1C[C@@H]2CNC(=O)Nc1cccc(SC)c1`, the Potency entry is “inactive”.

For the compound `O=C(Nc1ccccc1)N1C[C@@H]2C[C@H](C1)c1c(-c3ccc(Cl)cc3)ccc(=O)n1C2`, the Potency entry was “inactive”.

Turning to `COc1ccc(C(=O)NC[C@H]2C[C@@H]3CCN2C[C@@H]3c2cc(-c3ccccc3)nn2C)cc1`, the Potency entry was “inactive”.

`COc1cccc(Nc2cc3c(cn2)CN(C)CCN3C)c1`: the Potency is 39.8 µM (active).

As to `Cc1ccc(C(=O)NC[C@H]2C[C@@H]3CCN2C[C@@H]3c2cc(-c3ccco3)nc(C)n2)cc1`, the Potency result was “inactive”.

As for `C#C[C@H]1CN2CC[C@H]1C[C@@H]2COC(=O)Nc1cc(OC)cc(OC)c1`, the Potency result was “inactive”.

The record behind these values is PubChem BioAssay AID1347043 (National Center for Advancing Translational Sciences (NCATS), 2019).
